NPC1 promoter act: activates the NPC1 promoter. AID 485313. 320,000 compounds, 2.4% hits. Potency, µM (top dose mostly 9.22 µM), for inactives: at the top dose activation, hits mostly activators. Huh7 NPC1 promoter luciferase reporter, 24 h; also: % of control where 0% means no effect; nearly all actives have a fitted effect of over 60% in size
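Compounds in DMSO were transferred onto Huh7 NPC1-luciferase reporter cells pre-incubated 2 h; after 24 h at 37 °C, Amplite reagent was dispensed and luminescence recorded 10 min later.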
SMN2 splice enh: increases expression of the SMN2 splice variant | HEK293 SMN2-luciferase splicing reporter, luminescence, 30-36 h | Potency, µM (titrated, usually from 46.1 µM), for the others: at the highest dose activity change, positive = activation, usual class: activators | 210,000 compounds, 2.8% hits; also: % of control where 0% means no effect; nearly all actives have a fitted effect of over 55% in size
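HEK293 cells carry an SMN2 […]–luciferase reporter in which exon 7 inclusion puts luciferase in frame. Cells were plated 10-12 h before compound addition, then incubated 30-36 h at 37C. ONE-Glo luminescence was read; sodium butyrate at 4.5 mM final served as control.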
FLuc counter: firefly luciferase modulation, counter-screen for miR-21 project; purified FLuc, Km substrates, luminescence inhibition; Potency, µM (highest dose often 57.5 µM), inactives show at the highest dose activity change, negative = inhibition, most hits filed as inhibitors; P08659; 360,000 compounds, 6.9% hits;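 also: plate controls were vehicle for no effect and reference inhibitor for full effect; nearly all actives have a fitted effect of over 55% in size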
Target sequence (P08659 whole entry, looked up): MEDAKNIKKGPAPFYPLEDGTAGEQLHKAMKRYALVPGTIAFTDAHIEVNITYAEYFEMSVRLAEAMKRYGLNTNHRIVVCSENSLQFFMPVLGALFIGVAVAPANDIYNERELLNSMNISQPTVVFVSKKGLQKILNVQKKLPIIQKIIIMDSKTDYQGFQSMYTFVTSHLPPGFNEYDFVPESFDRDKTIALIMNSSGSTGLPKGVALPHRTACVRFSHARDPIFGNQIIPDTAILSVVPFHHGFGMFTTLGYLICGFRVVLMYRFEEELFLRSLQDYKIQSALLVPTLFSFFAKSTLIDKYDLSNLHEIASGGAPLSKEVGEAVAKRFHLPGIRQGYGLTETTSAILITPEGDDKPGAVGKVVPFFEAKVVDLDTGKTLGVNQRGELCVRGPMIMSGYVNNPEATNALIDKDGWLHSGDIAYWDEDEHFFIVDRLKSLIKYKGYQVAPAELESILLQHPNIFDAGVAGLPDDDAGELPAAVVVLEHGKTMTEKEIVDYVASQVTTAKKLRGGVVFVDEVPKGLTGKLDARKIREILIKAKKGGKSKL
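Biochemical qHTS of compounds, final roughly 60 µM downward over six points, against 10 nM purified firefly luciferase using Km concentrations of substrates (10 uM D-luciferin, 10 uM ATP) in Tris acetate pH 7.5 buffer; luminescence output.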
KinaseGlo FLuc: counter-screen: inhibitors of Kinase-Glo firefly luciferase. Q27757. Kinase-Glo luciferase, ATP luminescence, 8 min. Potency, µM (highest dose often 38.3 µM), for the others: top-dose activity change, negative = inhibition, most hits filed as inhibitors. 200,000 compounds, 0.28% hits. AID 1379; also: % is scaled to controls: 0 for no effect and ±100 for the full control effect; nearly all actives have a fitted effect of over 60% in size
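Kinase-Glo luciferase light output from ATP and luciferin was measured with 10 uM ATP, within the enzyme's linear range. Buffer: 50 mM imidazole pH 7.2, 50 mM KCl, 7 mM MgCl2, 0.01% Tween 20, 0.05% BSA; luminescence read after 8 min at ambient temperature.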
ELG1 genotoxic: genotoxicity induction in ELG1-luciferase HEK293T cells | AID 504466 | HEK293T ELG1-luciferase reporter, luminescence, 16 h | Potency, µM (top dose mostly 46 µM), for the others: at the top dose activity change, positive = activation, usual class: activators | 330,000 compounds, 1.3% hits; also: % of control where 0% means no effect; nearly all actives have a fitted effect of over 60% in size
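Quantitative HTS format in 1536-well plates. HEK293T ELG1-luciferase reporter cells receive test compound and are incubated 16 hr at 37 °C, 5% CO2; ONE-Glo added, 30 min room temperature, then luminescence read.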
Rab9 promoter act: activates the Rab9 promoter | Huh7 Rab9 promoter-luciferase reporter, luminescence, 24 h | Potency, µM (doses to about 9.22 µM), for the others: at the highest dose activation, negative = inhibition, usual class: activators | 320,000 compounds, 2.8% hits; also: % of control where 0% means no effect; nearly all actives have a fitted effect of over 60% in size
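Steps: seed 1500 Huh7 Rab9-luc cells per well, rest 2 h at 37 °C; add compound in DMSO; incubate 24 h; add luciferase reagent, 10 min ambient; read luminescence.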
Numbers without * were called inactive; ? = inconclusive; · = no result shown; [ ] = remark or other dose. In the library only some 7.5% were active in any assay of this set; here they are far more common. Calls follow the shape of the dose curve; as a rule, active = well fitted curve in the direction sought with a large enough effect; inconclusive = small, poorly fitted or top-dose-only effect, or another doubt; inactive = no such curve, though single readings can be large; an effect the other way counts as inactive or inconclusive. Potency is read from the fitted curve at half-maximal effect.

SMILES	NPC1 promoter act	SMN2 splice enh	FLuc counter	KinaseGlo FLuc	ELG1 genotoxic	Rab9 promoter act
O=C(/C(=C/O)N=Nc1ccccc1Cl)c1ccccc1	0.7%	-26.9%	21.3µM*	-1.2%	-4.4%	-3.5%
CC(C)C(=O)NCCc1nc2ccccc2n1C	-0.1%	3.4%	1.0%[2.3 µM]	1.5%	0.4%	0.4%
Cc1ccc(CN2C3CCCC2CC(NC(=O)c2ccc(C)cc2)C3)cc1 (stereo unspecified)	-3.0%	-19.6%	-0.7%	1.9%	-4.4%	-3.7%
COCCNc1nc2sc3c(c2c(=O)n1Cc1ccco1)CCCCC3	?	31.6µM*	?	0.8%	?	2µM*
Cc1nn(-c2ccccc2)c2sc(C(=O)N3CCCCC3)cc12	·	?	19µM*	-0.2%	·	·
Cc1c(CCC(=O)NCCC(=O)O)c(=O)oc2c(C)c3oc4c(c3cc12)CCCC4	-4.4%	·	?	·	4.8%	11.6%
CN(C)S(=O)(=O)c1ccc(C(=O)OCCc2ccccc2)cc1	1.1%	·	15.1µM*	·	14.1%	0.0%
COc1ccccc1C(=O)Nc1ccc(NC(=O)c2ccco2)cn1	?	·	6.01µM*	·	?	?
COc1ccc(C(=O)NCC(c2ccc3c(c2)OCO3)N2CCN(C)CC2)cc1OC (stereo unspecified)	·	·	1.0%	·	·	·
CCOC(=O)c1cc(-c2ccc(OC)cc2)n(CCC(=O)NCCc2ccc(OCC)c(OCC)c2)c1C	·	·	-0.6%	·	·	·
Cn1cc(Cl)c(C(=O)Nc2nc3ccccc3s2)n1	?	1.78µM*	0.953µM*	?	0.461µM*	?
CCCCOC(=O)Nc1ccc(C(N)=O)cc1	?	?	15.1µM*	-4.1%	23.1µM*	?
CCc1ccccc1NC(=O)Cn1c(=O)ccc2cc(S(=O)(=O)N3CCCC3)ccc21	·	·	-1.4%	·	·	·
CC(=O)c1ccc(-c2ccc(C(=O)Nc3nc(C)c(C(C)=O)s3)o2)cc1	1.1%	·	-1.6%	·	2.7%	2.0%
O=C(NC(=S)Nc1ccc(O)cc1)c1ccccc1Cl	?	?	?	-2.3%	?	3.98µM*
O=C(CNC(=O)c1ccccc1Cl)N/N=C/c1ccc2c(c1)OCO2	-1.0%	·	?	·	3.0%	2.0%
CC(OC(=O)CNC(=O)c1ccccc1F)C(=O)Nc1nc(-c2ccccc2)cs1 (stereo unspecified)	?	12.6µM*	?	0.4%	?	?
CCCc1cc(=O)n2c(C(=O)Nc3ccc(OCC)cc3)c(C(=O)Nc3ccc(C)cc3)sc2n1	·	13.5%	4.8%	·	·	·
Cc1oc2c(c1C(=O)Nc1ccccc1Br)C1=NCCN1C=N2	·	·	-2.7%	·	·	·
CS(=O)(=O)c1ccc2nc(NC(=O)c3ccco3)sc2c1	2.82µM*	7.94µM*	4.78µM*	?	?	1.58µM*
c1cncc(-c2nc(-c3cccs3)cs2)c1	28.6%	-3.9%	26.9µM*	-0.1%	13.8%	18.6%
CC(CCc1ccccc1)NC(=O)C(=O)Nc1ccccc1 (stereo unspecified)	3.16µM*	14.1µM*	?	-5.8%	?	2.82µM*
COc1ccc(NC(=O)Nc2cc(NC(=O)Nc3ccc(OC)cc3)c(C)nc2C)cc1	-1.7%	20.2%	0.1%	1.1%	1.7%	-4.6%
CCOc1ccc(C(=O)N2CC(=O)Nc3ccc(F)cc3C2c2ccc(F)cc2)cc1 (stereo unspecified)	·	4.4%	3.5%	·	·	·

Screening data: PubChem BioAssay, National Center for Advancing Translational Sciences (NCATS)
